# Compound activity deposited in PubChem by National Center for Advancing Translational Sciences (NCATS).
# Rows were chosen to be rich in hits. Some 2.7% of all compounds tested hit in one or more screens of this group.
# Nrf2 ARE act: activators of Nrf2 (ARE) signaling; AREc32 ARE-luciferase reporter (MCF7-derived line), luminescence, 24 h; 410,000 compounds, 0.31% hits; AID 624171; Potency, µM (doses to about 46.1 µM), without a hit: at the highest dose activation, usual class: activators; further: potency means the concentration at half of the fitted maximal effect; % of control where 0% means no effect; nearly all actives have a fitted effect of over 65% in size
#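 ARE activation measured as luciferase luminescence (Steady-Glo, 30 min RT) in AREc32_Fluc cells after 24 hr compound exposure at 37 deg C, 5% CO2; cells seeded overnight at 1000/well in OPTI-MEM, 5% FBS.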
# IDH1 R132H inh: inhibitors of human mutant IDH1 R132H; 390,000 compounds, 0.093% hits; Potency, µM (series often up to 76.6 µM), without a hit: at the top dose activity change, negative = inhibition, usual class: inhibitors; IDH1-R132H enzyme, NADPH consumption, diaphorase/resazurin fluorescence; AID 602179; further: potency means the concentration at half of the fitted maximal effect; on the % scale 0 is the no-effect control and ±100 the full control effect; nearly all actives have a fitted effect of over 65% in size
#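 IDH1-R132H (0.5 ug/mL dispensed) in pH 7.5 Tris buffer was preincubated 30 min with compound, then given a substrate mix of 0.016 mM NADPH and 2 mM alpha-KG for 80 min at room temperature; remaining NADPH was read by diaphorase/resazurin fluorescence.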
# LDHA block: LDHA (human) enzyme inhibition | P00338 | purified LDHA, NADH/diaphorase-resazurin fluorescence; active compounds read low | AID 1347041 | 480,000 compounds, 0.15% hits | activity change, % (values are at about 110 or 230 µM); in the data active means activity change below about -30%; inconclusive means mostly about -25% to -30%;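 further: plate controls were DMSO wells for no effect and wells without enzyme for full effect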
#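 Human LDH5 (2 nM) was incubated with 0.06 mM NADH and 0.2 mM pyruvate for 5 min at room temperature in Tris pH 7.4. Remaining NADH was coupled through diaphorase/resazurin, and resorufin fluorescence was read at 0 and 20 min.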
# ALOX12 inh: inhibitors of human 12S-lipoxygenase ALOX12 | P18054 | purified 12hLO, xylenol orange hydroperoxide absorbance | Potency, µM (highest dose often 108 µM), inactives show top-dose activity change, negative = inhibition, actives largely listed as inhibitors | 580,000 compounds, 1.1% hits | AID 1671190; further: potency means the concentration at half of the fitted maximal effect; on the % scale 0 is the no-effect control and ±100 the full control effect
# Target sequence (P18054 whole entry, looked up): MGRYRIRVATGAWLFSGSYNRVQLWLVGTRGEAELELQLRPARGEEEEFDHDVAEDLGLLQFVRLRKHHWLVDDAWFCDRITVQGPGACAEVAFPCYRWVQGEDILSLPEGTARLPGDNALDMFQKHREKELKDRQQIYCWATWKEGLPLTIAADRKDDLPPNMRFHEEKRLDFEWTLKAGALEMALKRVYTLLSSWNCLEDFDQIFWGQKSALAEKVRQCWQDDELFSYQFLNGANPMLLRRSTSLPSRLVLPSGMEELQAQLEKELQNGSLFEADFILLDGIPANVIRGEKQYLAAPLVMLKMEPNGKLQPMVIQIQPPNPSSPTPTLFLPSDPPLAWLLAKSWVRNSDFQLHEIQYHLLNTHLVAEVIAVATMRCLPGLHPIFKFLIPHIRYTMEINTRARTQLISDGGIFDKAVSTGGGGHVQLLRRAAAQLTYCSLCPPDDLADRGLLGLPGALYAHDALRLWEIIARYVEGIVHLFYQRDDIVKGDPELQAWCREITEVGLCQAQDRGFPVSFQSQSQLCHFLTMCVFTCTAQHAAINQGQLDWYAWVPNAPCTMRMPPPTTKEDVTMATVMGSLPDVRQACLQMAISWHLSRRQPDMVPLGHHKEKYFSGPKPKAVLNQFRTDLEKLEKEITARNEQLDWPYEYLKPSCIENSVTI
#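 Hydroperoxide product was detected by ferrous iron/xylenol orange as the 573 to 405 nm absorbance ratio. Arachidonic acid at 40 uM (final) was turned over for 30 min at room temperature by 150 nM human 12hLO, pH 7.0 Hepes buffer, after 15 min compound preincubation.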
# Nrf2 block: blocks Nrf2 signaling; Potency, µM (doses to about 46 µM), for inactives: at the highest dose activity change, negative = inhibition, actives largely listed as inhibitors; 360,000 compounds, 2.1% hits; A549 ARE-Fluc reporter, luciferase luminescence, 18-24 h; AID 504444; further: potency means the concentration at half of the fitted maximal effect; on the % scale 0 is the no-effect control and ±100 the full control effect; nearly all actives have a fitted effect of over 60% in size
#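 In this cell-based qHTS, ARE-driven firefly luciferase in A549 cells reports Nrf2 activity; the luminescent signal after BugLite lysis is the measured value, with a prior CellTiter-Fluor read for cell health.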
# A549 viability: counter-screen for Nrf2 inhibitors: cytotoxicity in A549 cells | AID 504648 | 390,000 compounds, 0.16% hits | Potency, µM (highest dose often 46 µM), for the others: top-dose activity change, negative = cytotoxicity, usual class: inhibitors | A549 ARE-Fluc cells, CellTiter-Fluor viability, 18-24 h; further: potency means the concentration at half of the fitted maximal effect; on the % scale 0 is the no-effect control and ±100 the full control effect
#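 Cytotoxicity counterscreen: CellTiter-Fluor fluorescence was measured in A549 ARE_Fluc cells after 18-24 h of compound exposure in a concentration series. The subsequent BugLite luminescent read reports ARE-luciferase activity.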
# An asterisk follows results filed as active; ? = inconclusive; . = not tested or not shown; [ ] = dose if it differs, or a comment. Unless noted, the call rests on the fitted dose curve; in most records, active means well fitted curve in the direction sought with a large enough effect; inconclusive means small, poorly fitted or top-dose-only effect, or another doubt; inactive means no such curve, though single readings can be large; an effect the other way counts as inactive or inconclusive.
SMILES,Nrf2 ARE act,IDH1 R132H inh,LDHA block,ALOX12 inh,Nrf2 block,A549 viability
COc1ccc(NC(=O)CCSc2nnc3scc(-c4ccc(Cl)cc4)n23)cc1,.,.,-5.2,-7.8%,.,.
COc1ccc(Cl)cc1-c1n[nH]c(=S)n1C1CCCCC1,-0.2%,-3.9%,-3.7,39.8µM*,2.2%,-1.5%
CCCCc1c(-c2ccccc2OC)ncn1Cc1ccccc1F,.,.,.,-13.9%,.,.
O=S(=O)(c1cccs1)N1CCC[C@@H]1c1noc2ccccc12,.,.,.,-1.7%,.,.
Cc1c(C(=O)OCc2ccccc2)[nH]c2c1C(=O)CC(c1ccccc1)C2 (stereo not drawn),.,.,-2.7,13.7%,.,.
Cc1ccc(C(=O)N2CC(CO)C3(CCNCC3)C2)c(C)c1 (stereo not drawn),.,.,.,38.6%,.,.
O=C(Nc1nccs1)c1ccc(-c2cccc([N+](=O)[O-])c2)o1,3.7%,-6.4%,-4.5,-4.5%,?,-10.4%
CSc1ccc(/C=N/Nc2ccc(F)cc2)cc1,.,.,4.6,1.26µM*,.,.
CC(=O)c1coc2c1cc(O)c1ccccc12,?,2.3%,28.7,13.9%,-10.0%,-6.2%
O=S(=O)(c1ccc(Cl)cc1)N1CCN(c2ncnc3sccc23)CC1,2.9%,2.5%,2.0,1.9%,20.6µM*,-5.6%
CSc1nccc(-c2cc(Cl)sc2Cl)n1,11.2µM*,15.2%,-4.8,-13.7%,.,14.3%
Cc1cc(C)n2nc(-c3ccc(Cl)cc3)cc2n1,14.1µM*,2.4%,-1.1,0.0%,?,7.9%
CN(C(=O)CSc1nc(-c2cccs2)cc(C(F)(F)F)n1)C1CCCCC1,.,.,12.0,-40.9%,.,.
Cc1cccc(OC[C@H]2C[C@@H](NC(=O)Nc3ccccc3)[C@H](O)[C@@H]2O)n1,.,.,.,-11.6%[176 µM],.,.
CC1CCCN(CCOCCOc2ccc(Br)cc2Cl)C1 (stereo not drawn),2.1%,-7.1%,?,?,9.6%,0.8%
CN(Cc1cnc2nc(N)nc(N)c2n1)c1ccc(C(=O)NC(CCC(=O)O)C(=O)O)cc1C(F)(F)F (stereo not drawn),1.4%,2.1%,6.6,5.6%,?,-18.6%
Cc1cccc(NC(=O)NCCc2coc(-c3ccc(F)cc3)n2)c1,.,.,3.1,13.6%,.,.
NC(=S)Cc1nc(-c2ccc(Cl)cc2)cs1,12.8%,0.1%,-3.4,35.5µM*,4.1%,-13.2%
Cn1c(=O)n(C)c2cc(NC(=O)COc3ccc(Cl)cc3)ccc21,2.1%,-3.0%,-2.8,0.5%,16.4µM*,0.9%
Cc1ccc(NC(=O)/C(=C/c2cccc([N+](=O)[O-])c2)NC(=O)C2CCCCC2)c(C)c1,-0.9%,1.4%,0.8,-7.9%[57.4 µM],9.2µM*,-19.9%
Cc1ccccc1-n1c(SCC(=O)N/N=C/c2c(C)nn(-c3ccccc3)c2C)nc2ccccc2c1=O,2.0%,6.0%,0.2,-19.5%,?,?
C/C(=N/NC(=S)NC(C)C)c1ccc(Cl)cc1,.,.,6.6,?,.,.
COc1ccc(-c2cc3ccccc3nc2N)cc1OC,2.0%,4.2%,-6.4,-8.7%,16.4µM*,-1.2%
c1ccc(-c2nc(-n3ccnc3)nc(-n3ccnc3)n2)cc1,10.4%,-7.1%,0.0,-26.6%,?,-20.3%
O=C(/C=C/c1ccc(-c2ccccc2Cl)o1)c1ccccc1,.,.,0.2,20µM*,.,.
SMILES,Nrf2 ARE act,IDH1 R132H inh,LDHA block,ALOX12 inh,Nrf2 block,A549 viability
CC(=O)c1c(C)[nH]c(C(=O)C(C)Cl)c1C (stereo not drawn),.,.,8.6,?,.,.
COc1cc(NC(=O)CN2C(=O)NC3(CCCCC3)C2=O)cc(OC)c1,.,.,.,-3.9%,.,.
Fc1ccc(N=c2ssnc2Cl)c(F)c1,8.6%,2.9%,-2.9,7.08µM*,-6.3%,-27.3%
O=C(CCCc1ccccc1)Nc1cc(C(F)(F)F)ccc1Cl,.,.,2.9,7.9%,.,.
Cc1nc(-c2cccc(F)c2)sc1CCNC(=O)C1CCCC1,.,.,4.7,18.4%,.,.
Cc1cc(C)c(NC(=S)NCCCSC2CCCCC2)c(C)c1,-0.8%,-2.0%,-4.2,25.1µM*,20.6µM*,-2.7%
Nc1ncc(-c2ccccc2)c(-c2ccc(OCc3ccccc3)cc2O)n1,0.3%,-5.7%,-3.2,19.3%,23.1µM*,-14.8%
CCOC(=O)Cc1csc(SCC(=O)NC(C)CC)n1 (stereo not drawn),.,.,-1.0,?,.,.
CCc1c(C)nc2nncn2c1NCc1ccc(Cl)cc1,-0.3%,.,-2.5,-11.0%,8.2µM*,-16.5%
CC(=O)C1=C(O)C(=O)N(c2cccc(Br)c2)C1c1ccccc1Cl (stereo not drawn),-0.5%,-6.4%,-3.5,17.8µM*,7.1%,-4.5%
COc1cc2ncn(CCC(=O)N3CCCCCC3)c(=O)c2cc1OC,.,.,-9.0,-2.4%,.,.
COc1ccc(CC(=O)NC(C)c2nnc(SCC(=O)c3ccc(Cl)cc3Cl)n2C)cc1 (stereo not drawn),.,.,5.1,-25.0%,.,.
O=C(O)c1cnc(-c2ccccc2)nc1Sc1cccc(Cl)c1,-0.2%,-4.8%,-22.4,-3.0%,-1.6%,-0.9%
COc1cccc(Nc2nc(-c3ccc(S(=O)(=O)N4CCOCC4)cc3)cs2)c1,.,.,-9.0,26.9%,.,.
O=C(c1cc([N+](=O)[O-])ccc1Cl)N1CCN(c2ccc(F)cc2)CC1,0.8%,-6.2%,0.4,-15.2%,-10.0%,9.5%
COc1ccccc1NC(=S)NC(=O)/C=C/c1ccco1,6.3%,4.6%,1.0,39.8µM*,9.7%,11.0%
CC1CCN(C(=O)CCC[C@H]2NC[C@@H]3C[C@H]2CN(Cc2ccccc2)C3)CC1,.,.,.,10µM*,.,.
CCOC(=O)c1ccc(N2C(=O)c3n[nH]c(-c4cccs4)c3C2c2ccc(C(C)C)cc2)cc1 (stereo not drawn),-0.7%,8.2%,2.1,-18.8%,23.1µM*,?
CCC(=O)N(CC)C1=C(O)c2ccccc2C(=O)C1=O,4.2%,10.1%,43.4,?,-10.9%,-2.4%
CC(C)Oc1cccc(C(=O)Nc2ccc(Br)cc2F)c1,0.0%,-3.5%,-2.4,-14.3%,?,-4.5%
CCOC(=O)c1nc(N2CCN(C(=O)OCC)CC2)c2c3c(sc2n1)CCCC3,0.7%,3.8%,12.7,-11.3%,25.9µM*,-6.8%
N#Cc1c2c(c(Nc3ccccc3)n3c1nc1ccccc13)CCC2,0.6%,-3.3%,-0.3,157.0%,-5.9%,-17.3%
